High-throughput results: PubChem, National Center for Advancing Translational Sciences (NCATS)
Hits are enriched below; roughly 2.2% of the tested compounds scored in any of these assays.
miR-21 act: qHTS Assay for Modulators of miRNAs and/orActivators of miR-21 | HeLa miR-21 FLuc reporter, luciferase, 48 h | Potency, µM (titrated, usually from 38.3 µM), without a hit: at the top dose activity change, positive = activation, actives largely listed as activators | 340,000 tested, under 10 active;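 also: % of control where 0% means no effect; miR-21 action dims this reporter so a rising signal means less miR-21 action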
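Luminescence from a firefly luciferase reporter carrying a miR-21 binding site downstream, stably expressed under a CMV promoter in HeLa cells that make miR-21 endogenously, reports miRNA modulation after 48 h compound exposure up to approximately 40uM final.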
Nrf2 inh: Nrf2 qHTS screen for inhibitors; A549 ARE-Fluc reporter, luciferase luminescence, 18-24 h; Potency, µM (top dose mostly 46 µM), for inactives: at the highest dose activity change, negative = inhibition, usual class: inhibitors; 2.1% of 360,000 active; also: potency is read from the fitted curve at half-maximal effect; % is scaled to controls: 0 for no effect and ±100 for the full control effect; nearly all actives have a fitted effect of over 60% in size
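A549 ARE_Fluc cells, 5000/well, 5% FBS OPTI-MEM; compounds in dose-response, 18-24 h at 37 °C/5% CO2; CellTiter-Fluor viability read (Ex 405/Em 525), then BugLite luciferase luminescence = Nrf2 activity.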
Nrf2 activator: qHTS of Nrf2 Activators. AID 624171, 2012. AREc32 ARE-luciferase reporter (MCF7-derived line), luminescence, 24 h. 0.31% of 410,000 active. Potency, µM (titrated, usually from 46.1 µM), inactives show at the highest dose activation, usual class: activators; also: potency is read from the fitted curve at half-maximal effect; % of control where 0% means no effect; nearly all actives have a fitted effect of over 65% in size
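AREc32_Fluc, 1000 cells/well, OPTI-MEM + 5% FBS, o/n 37 deg C 5% CO2; 23 nL cpd by pin tool, 24 hr; Steady-Glo 30 min RT, luminescence.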
PI4K2A inh: qHTS for small molecular inhibitors of PI4K2A | Phosphatidylinositol 4-kinase type 2-alpha (Homo sapiens), Q9BTU6 | purified PI4K2A, ADP-Glo luminescence, 1 h; active compounds read low | activity change, negative = inhibition, % at 76.9 µM | 0.13% of 420,000 active; in the data active = activity change below about -50%; inconclusive = mostly about -30% to -49%;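 also: -100% = wells without enzyme as full effect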
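In this quantitative HTS, ADP production by PI4K2A was quantified luminescently after 1 h at ambient temperature; 100 microM adenosine served as plate-quality control.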
A549 viability: Nrf2 qHTS screen for inhibitors: counterscreen for cytotoxicity; 0.16% of 390,000 active; Potency, µM (series often up to 46 µM), inactives show top-dose activity change, negative = cytotoxicity, usual class: inhibitors; A549 ARE-Fluc cells, CellTiter-Fluor viability, 18-24 h; also: potency is read from the fitted curve at half-maximal effect; % is scaled to controls: 0 for no effect and ±100 for the full control effect
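Cytotoxicity counterscreen: CellTiter-Fluor fluorescence was measured in A549 ARE_Fluc cells after 18-24 h of compound exposure in a concentration series. The subsequent BugLite luminescent read reports ARE-luciferase activity.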
GALK inh: qHTS Assay for Inhibitors of Human Galactokinase (GALK); Potency, µM (top dose mostly 57.5 µM), inactives show top-dose activity change, negative = inhibition, usual class: inhibitors; 0.007% of 270,000 active; Purified GALK, Kinase-Glo residual ATP luminescence; P51570; AID 1868, 2009; also: potency is read from the fitted curve at half-maximal effect; % is scaled to controls: 0 for no effect and ±100 for the full control effect
Target sequence (P51570 whole entry, looked up): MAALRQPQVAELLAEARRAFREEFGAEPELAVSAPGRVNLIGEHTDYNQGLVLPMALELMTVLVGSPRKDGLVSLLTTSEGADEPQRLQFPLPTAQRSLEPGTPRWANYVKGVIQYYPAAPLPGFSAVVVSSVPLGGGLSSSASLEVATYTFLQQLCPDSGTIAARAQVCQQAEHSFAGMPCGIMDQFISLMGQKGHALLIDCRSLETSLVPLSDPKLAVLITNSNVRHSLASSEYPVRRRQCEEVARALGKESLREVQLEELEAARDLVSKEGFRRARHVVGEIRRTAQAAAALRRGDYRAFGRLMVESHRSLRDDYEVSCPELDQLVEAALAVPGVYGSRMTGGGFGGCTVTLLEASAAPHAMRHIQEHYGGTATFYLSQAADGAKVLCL
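Galactose (100 uM) and ATP (35 uM) were turned over by 5 nM GALK for 1 h at RT. Kinase-Glo Plus then converted the remaining ATP into a luminescent signal.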
The depositor's hits bear a star; ? = inconclusive; . = not tested or not shown. Unless noted, calls follow the shape of the dose curve; as a rule, active = well fitted curve in the direction sought with a large enough effect; inconclusive = small, poorly fitted or top-dose-only effect, or another doubt; inactive = no such curve, though single readings can be large; an effect the other way counts as inactive or inconclusive.

SMILES | miR-21 act | Nrf2 inh | Nrf2 activator | PI4K2A inh | A549 viability | GALK inh
CC1(C)CC2CC(C)(CN2c2ncnc3ccccc23)C1 (stereo unspecified) | 10% | 10µM* | 0% | 1 | ? | 1%
COc1ccc(NC(=O)CSc2nc(=O)n(CCN3CCOCC3)c3c2CCC3)cc1 | . | 0% | 0% | -4 | -4% | .
COCCCNc1oc(-c2ccc(COc3ccc(Cl)cc3)o2)nc1C#N | 7% | 23µM* | 5% | -2 | -14% | .
O=C(C1CCCN(S(=O)(=O)c2ccc(Br)s2)C1)N1CCN(Cc2ccccc2)CC1 (stereo unspecified) | . | . | . | -8 | . | .
O=c1[nH]c(CN2CCN(S(=O)(=O)/C=C/c3ccccc3)CC2)nc2cc(Cl)ccc12 | 22% | 16µM* | 0% | 0 | -20% | 0%
O=C(CSc1nccc(-c2cccs2)n1)Nc1cccc(Cl)c1 | -2% | ? | ? | 2 | -4% | -4%
O=C(c1ccccc1)c1cc(-c2ccccc2)on1 | -60% | ? | ? | -51* | -1% | 5%
CCN(CC)S(=O)(=O)c1ccc(NC(=O)c2ccc(N(C)S(C)(=O)=O)cc2)cc1 | 20% | . | -1% | -4 | ? | 0%
CCC(C)Oc1ccc(C(=O)Nc2ccc(CN3CCOCC3)cc2)cc1 (stereo unspecified) | 28% | 23µM* | 0% | 2 | -20% | 0%
CC(C)OCCCNc1ncnc2c1[nH]c1ccccc12 | 5% | 12µM* | 3% | -6 | -22% | 3%
COc1ccc(C=NNC(=S)Nc2ccc(F)cc2)cc1OC | . | ? | 0% | 1 | -16% | .
COC(=O)c1cc(Cl)ccc1NS(=O)(=O)C(F)(F)F | . | . | . | 0 | . | .
CS(=O)(=O)Nc1ccc(C2=NN(C(=O)c3cccc(F)c3)C(c3cccs3)C2)cc1 (stereo unspecified) | -6% | 18µM* | 3% | 9 | ? | -3%
N/C(=N\OC(=O)c1ccc(Cl)cc1Cl)c1ccccn1 | ? | ? | 0% | -30 | -4% | 15%
CCc1ccc(NC(=O)N(CCN2CCOCC2)Cc2ccc3c(c2)CCCN3CC)cc1 | -25% | ? | 3% | 0 | 16µM* | 2%
Cc1ccc2occ(CC(=O)Nc3ccc(S(=O)(=O)N4CCCC(C)C4)cc3)c2c1 (stereo unspecified) | 17% | 21µM* | 0% | 0 | -25% | .
CC(=O)c1cccc(NC(=O)CSc2ccc(-c3ccccn3)nn2)c1 | 5% | 21µM* | 3% | 3 | -13% | 6%
COc1ccccc1C(=O)Nc1nc(-c2ccc3c(c2)OCCO3)cs1 | -9% | 23µM* | 5% | -3 | -4% | 6%
CCOC(=O)c1c(C)[nH]c(C)c1C(=O)COC(=O)/C=C/c1cccc(Cl)c1 | -6% | -3% | 16% | 2 | -4% | -1%
O=C(NCCc1c[nH]c2ccccc12)C(=O)NCC1OCCN1S(=O)(=O)c1ccc(Cl)cc1 (stereo unspecified) | 27% | 23µM* | -1% | -2 | -12% | .
CC1CCCCC1C(=O)N1CCC(Oc2cccnc2)CC1 (stereo unspecified) | . | . | . | -2 | . | .
COc1ccc(-c2csc(NC(=S)NC(=O)c3ccc4ccccc4c3)n2)cc1OC | -6% | 9.2µM* | -1% | -14 | -14% | -2%
Cc1cc(C)c(C(=O)/C=C/c2ccc(C(C)C)cc2)c(=O)[nH]1 | ? | 18µM* | -1% | 11 | -19% | -5%
O=C(c1ccccc1F)N1CCN(c2cccc(C(F)(F)F)c2)CC1 | -4% | 18µM* | -1% | 2 | ? | 0%
COC(=O)c1c(C)[nH]c(C(=O)/C=C/c2ccccc2)c1C | -10% | ? | 1% | 6 | -3% | 0%
SMILES | miR-21 act | Nrf2 inh | Nrf2 activator | PI4K2A inh | A549 viability | GALK inh
C#CCNC(=O)C[C@H]1C[C@@]2(C(=O)OC)C(=C[C@H](COCc3ccccc3)O[C@@H]2C)N(Cc2cccc3ccccc23)C1=O | . | . | . | 1 | . | .
O=C(Nc1ccc(N2CCN(C(=O)c3ccco3)CC2)c(Cl)c1)c1cc2ccccc2o1 | ? | 18µM* | 0% | -6 | ? | 1%
Cc1nn(C2CCS(=O)(=O)C2)c(Cl)c1/C=C/C(=O)OCC(=O)c1cc(C)n(-c2ccc(F)cc2)c1C (stereo unspecified) | 21% | 21µM* | 0% | 5 | 10% | 1%
CCCCN1CCN(C(=O)Cn2c(=O)c3ccccc3n(CC)c2=O)CC1 | . | . | . | -2 | . | .
CN(Cc1ccc(F)cc1)C(=O)c1cccc(S(=O)(=O)N2CCN(c3ccccc3)CC2)c1 | . | 23µM* | 2% | -2 | -12% | .
CCc1ccc2[nH]c(=O)c(C(c3nnnn3CC3CCCO3)N3CCCc4ccccc43)cc2c1 (stereo unspecified) | -1% | 23µM* | 0% | -10 | ? | -3%
O=C(NCc1ccc2c(c1)OCO2)C(=O)NCC1OCCN1S(=O)(=O)c1ccc(Cl)cc1 (stereo unspecified) | 11% | 26µM* | 0% | 0 | -5% | 0%
CC(=O)Nc1nn(C)c2nc3cc(C)ccc3cc12 | -7% | 4% | 0% | 4 | -3% | 0%
CC(=O)c1ccc(OCC(O)CN(C)CCOc2ccc(Br)cc2)cc1 (stereo unspecified) | 23% | 18µM* | 5% | 3 | -1% | -1%
CCN1C(=O)c2cccc3c(S(=O)(=O)N(C(C)=O)c4ccc(OC(C)=O)cc4)ccc1c23 | . | 26µM* | 29% | 2 | -16% | .
O=C(Cn1nnc(-c2ccc(CN3CCOCC3)cc2)n1)Nc1nc(-c2ccccc2)cs1 | 12% | 16µM* | 2% | -2 | -1% | 1%
COC(=O)C[C@H]1CC[C@@H]2[C@@H](COc3ccc(NS(=O)(=O)c4ccccc4Cl)cc3C(=O)N2C)O1 | . | . | . | 7 | . | .
O=C(NC1CCCCN(Cc2cccc(F)c2)C1=O)c1ccc(-c2ccccc2)cc1 (stereo unspecified) | . | . | . | -1 | . | .
CC#CC(=O)N[C@H]1CC[C@@]23CCCN2C(=O)CCC[C@H]3[C@H]1C | . | . | . | -4 | . | .
CCC(C)NS(=O)(=O)c1ccc2[nH]c(=O)oc2c1 (stereo unspecified) | . | . | . | -1 | . | .
COCCN(Cc1ccccc1)C(=O)c1cccc(S(=O)(=O)N2CCN(c3ccc(F)cc3)CC2)c1 | . | -28% | 0% | 2 | 0% | .
COc1ccc(OCCN2CCN(C(=O)c3ccc(OC)cc3)CC2)cc1 | 15% | 10µM* | 0% | 4 | -13% | 2%
